Reference: PubChem BioAssay (EPA / NIEHS)
“And” between values parts separate entries of the source, which are not always exact repeats. Equal entries are not always repeated. Results filed as inconclusive are left out. The source made the active and inactive calls. The calls were made as follows, unless noted: active = hit-call score of the fitted dose curve at least 0.9, where 1 is the maximum; inconclusive = response in the unintended direction; inactive = score below 0.9.

How the values were obtained:
[1] = VALA_TUBHUV_Agonist_CellCount: Viability Assessment in the VALA Sciences human Umbilical Vein Endothelial Tubule Formation (TUBHUV) Agonism Assay (AID 2284309)
Summary of the method: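 HUVEC co-cultured 1:3 with HDF for 3 days in 10 ng/ml VEGF, then compounds added in VEGF medium for a further 3 days (72 h). Nuclear-stain/CD31 imaging cell count. Positive-direction fit versus 0.1% DMSO vehicle.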

[2] = VALA_TUBIPS_Agonist_TubuleLength: VALA Sciences human iPS-derived Endothelial Tubule Formation (TUBIPS) Agonism Assay (AID 2284311)
Summary of the method: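 Human iPS-derived endothelial cells were exposed to compound for 72 h. Tubule formation was imaged by high-content fluorescence and scored as gain of signal relative to DMSO vehicle (agonist mode).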

[3] = VALA_TUBIPS_Antagonist_TubuleLength: VALA Sciences human iPS-derived Endothelial Tubule Formation (TUBIPS) Antagonist Assay (AID 2284313)
Summary of the method: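 Cells grown 3 days with 10 ng/ml VEGF, then exposed to compounds in VEGF medium for another 3 days. After fixation, nuclear stain and CD31 immunofluorescence imaging gave mean total tubule length against 0.1% DMSO; suramin (100 uM) inhibition control.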

[4] = VALA_MIGHUV2_WoundArea: VALA Sciences human Umbilical Vein Endothelial Cell Migration (MIGHUV) Assay, Area of Scratch Wound after Recovery (AID 2284316)
Summary of the method: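 HUVEC seeded at 9000 cells/well, scratched after 24 h; test chemical added within 30 min, 6-point concentration response in triplicate (0.1% DMSO vehicle). After 24 h wound recovery, cells fixed and Hoechst-stained nuclei in wound area imaged; Cytochalasin D reference control.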

[5] = VALA_TUBHUV_Antagonist_TubuleLength: VALA Sciences human Umbilical Vein Endothelial Tubule Formation (TUBHUV) Antagonism Assay (AID 2284325)
Summary of the method: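 HUVEC–HDF co-culture (1:3) pre-grown 3 days with 10 ng/ml VEGF, then 3 days with compound plus VEGF. Fixed, nuclear and CD31 stained; total tubule length by imaging versus 0.1% DMSO; suramin 100 uM positive control.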

[6] = VALA_MIGHUV1_ScratchOnly_WoundArea: VALA Sciences human Umbilical Vein Endothelial Cell Migration (MIGHUV) Assay, Area of Scratch Wound Inhibited Recovery (AID 2284336)
Summary of the method: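 HUVEC monolayers (9000 cells/well) were scratched after 24 h, dosed within 30 min (six concentrations, triplicate, 0.1% DMSO), allowed 24 h recovery, then fixed. Hoechst-stained nuclei in the wound imaged; cytochalasin D as reference.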

[7] = VALA_TUBHUV_Antagonist_CellCount: Viability Assessment in the VALA Sciences human Umbilical Vein Endothelial Tubule Formation (TUBHUV) Antagonism Assay (AID 2284310)
Protocol: VALA_TUBHUV_Antagonist is a cell-based, multiplexed assay that uses human umbilical vein endothelial cells (HUVEC). Measurements were taken 72 hours after chemical dosing in a 96-well plate.VALA_TUBHUV_Antagonist_CellCount is the one of two assay components measured from the VALA_TUBHUV_Antagonist assay. It is designed to make measurements of viability, a form of viability reporter, as detected with fluorescence intensity signals by HCS Fluorescent Imaging technology. Data from the assay component VALA_TUBHUV_Antagonist_CellCount was analyzed at the endpoint, VALA_TUBHUV_Antagonist_CellCount, in the positive analysis fitting direction relative to DMSO as the negative control and baseline of activity. Using a type of viability reporter, loss-of-signal activity can be used to understand viability. To generalize the intended target to other relatable targets, this assay endpoint is annotated to the cell cycle intended target family, where the subfamily is cell count.
This HUVEC-HDF assay was designed to detect chemical suppression of tubulogenesis, i.e. antagonism. To measure tubulogenesis antagonism, HUVEC cells were co-cultured with HDF cells at a 1:3 ratio for 3-days in 10 ng/ml VEGF (i.e., favorable conditions with growth factors), then changed to assay medium containing 10 ng/ml VEGF and ToxCast compounds for an additional 3-day period. […]

[8] = VALA_TUBIPS_Antagonist_CellCount: Viability Assessment in the VALA Sciences human iPS-derived Endothelial Tubule Formation (TUBIPS) Antagonism Assay (AID 2284335)
[9] = tested on: TTR (gene 7276); assay: CCTE_GLTED_hTTR_0.5uM: CCTE's human Transthyretin (hTTR) Inhibition Assay, with 0.5uM TTR, Great Lakes Toxicology and Ecology Division (GLTED) Lab (AID 2284320; active = hit-call score of the fitted dose curve at least 0.9, where 1 is the maximum; inactive = score below 0.9)
Protocol: CCTE_GLTED_hTTR is a cell-free, single-readout assay designed to test the chemicals' ability to displace T4 from the human transthyretin (TTR) protein. TTR (at 0.125uM or 0.5uM) is incubated in presence of test chemical for 2 hours during which disrupting chemicals displace ANSA from the TTR protein. Results read fluorescence at 380 excitation and 475 emission.CCTE_GLTED_hTTR_0.5uM is the assay component measured from the CCTE_GLTED_hTTR assay. It is designed to make measurements of fluorescent polarization, using a form of binding reporter, as detected with Fluorescence signals by Fluorescence technology.Data from the assay component CCTE_GLTED_hTTR_0.5uM was analyzed at the assay endpoint CCTE_GLTED_hTTR_0.5uM in the positive analysis fitting direction relative to DMSO as the negative control and baseline of activity. Using a type of binding reporter, loss-of-signal activity can be used to understand a chemical's ability to displace T4 from transthyretin. To generalize the intended target to other relatable targets, this assay endpoint is annotated to the 'transporter' intended target family, where the subfamily is 'hormone carrier protein'.

[10] = IUF_NPC1_cytotoxicity_72hr: Cytotoxicity Assessment at 72 hours in the Leibniz Research Institute for Environmental Medicine (IUF) Neural Progenitor Cell Proliferation Assay (NPC1) (AID 2284332);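 also: rising LDH signal means more cytotoxicity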
Summary of the method: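 Human fetal neural progenitor spheres (0.3 mm) in EGF/FGF proliferation medium, 37C, exposed 72 h without renewal. LDH release in supernatant read by resorufin fluorescence; gain of signal scored relative to dynamic range.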

O=C(O)Cc1cc(I)c(Oc2cc(I)c(O)c(I)c2)c(I)c1
outcome [1]: inactive
outcome [2]: inactive
outcome [3]: inactive
outcome [4]: inactive
outcome [5]: inactive
outcome [6]: inactive

CCCCCCCCCCCCc1ccccc1S(=O)(=O)O
AC50 [1]: 1980 nM (active)
outcome [7]: inactive
outcome [3]: inactive
outcome [4]: inactive
outcome [8]: inactive
outcome [6]: inactive

FC(F)(I)C(F)(F)C(F)(F)C(F)(F)C(F)(F)C(F)(F)I
AC50 [9]: 1.91 µM (active) and 1.88 µM (active)

CC1=C(/C=C/C(C)=C/C=C/C(C)=C/C(=O)O)C(C)(C)CCC1
outcome [10]: inactive

CC#C[C@]1(O)CC[C@H]2[C@@H]3CCC4=CC(=O)CCC4=C3[C@@H](c3ccc(N(C)C)cc3)C[C@@]21C
outcome [10]: inactive
